For experiment [1], the target named is Cytochrome P450 3A4 (Homo sapiens) (UniProt P08684). Briefly: qHTS Assay for Activators of Cytochrome P450 3A4 (AID 885). Note: nearly all actives have a fitted effect of over 65% in size. Particulars: recombinant CYP3A4, Luciferin-PPXE luminescence, 60 min; series mostly up to 57.1 µM. The essentials:
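Using 20nM recombinant human CYP3A4 in potassium phosphate (200mM), substrate Luciferin-PPXE at 25uM, luminescent luciferin detection followed a 60-min RT NADPH reaction; data scaled to 57 uM ketoconazole.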

Experiment [2] in a line: Confirmation and Secondary Assay for Modulators of Hemoglobin Beta Chain Splicing at IVS2 654 locus (AID 910).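 Note: HeLa cells stably carrying EGFP split by mutant beta-globin IVS2-654 intron; % of control where 0% means no effect.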 Particulars: HeLa EGFP-654 splicing reporter, GFP fluorescence, 48 h; series mostly up to 46.1 µM. Put shortly:
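HeLa cells stably expressing EGFP interrupted by β-globin IVS2-654 intron, seeded overnight in Opti-MEM/2% FCS, then treated 2 days at 37 °C. Restored splicing read as total peak GFP intensity per well by laser scanning cytometry (488 nm excitation, 500–520 nm emission); 500 nM antisense PNA as control.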

Experiment [3] is described as follows: Confirmation and Secondary Assay for Modulators of Hemoglobin Beta Chain Splicing at IVS2 705 locus (AID 930).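 Note: GFP fluorescence per well restored by corrected splicing of the IVS2-705 intron in EGFP; % of control where 0% means no effect.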 The conditions noted are these: HeLa EGFP-705 splicing reporter, GFP fluorescence, 48 h; series mostly up to 46.1 µM. Put shortly: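 Secondary splice-site specificity test uses HeLa expressing CMV-driven EGFP interrupted by IVS2-705; cells were treated 2 days at 37C with 500 nM antisense PNA as positive control.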

A short description of experiment [4]: qHTS Assay for Lipid Storage Modulators (AID 1519; calls by dose curve; for activity change, negative = inhibition: % is set by controls: 0 for no effect and ±100 for the full control effect). Particulars: Drosophila S3 cells, BODIPY lipid droplet/cell ratio, laser cytometry, cells loaded with oleic acid; for activity change, negative = inhibition: at 57.5 µM (top of the series). Put shortly: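 Cells seeded at 5,000 per well were treated with compounds over a concentration series and loaded with oleic acid (400 uM, as added). Lipid droplet fluorescence (488 nm excitation, 500-530 nm channel) was read by laser-scanning cytometry and normalized to 20 uM Triacsin C.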
A general note: Quantitative high-throughput screening tests each substance at several concentrations.

The target of experiment [5] is Luciferin 4-monooxygenase (Photinus pyralis) (UniProt P08659). As to the kind of experiment: Biochemical firefly luciferase enzyme assay for NPC (AID 624030).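 Note: purified P. pyralis luciferase at 10 nM with luciferin and ATP substrate; 0% = DMSO and -100% = full luciferase inhibition by PTC124 control; nearly all actives have a fitted effect of over 70% in size.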 Particulars: purified P. pyralis luciferase, luminescence, 5 min; series mostly up to 24.9 µM. Put shortly:
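Purified P. pyralis luciferase at 10 nM in 50 mM Tris Acetate (final), luminescence read within 5 minutes of enzyme addition to compounds. Activity normalised to PTC124 versus DMSO; concentration-response curves classed by r2, magnitude and activity.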

The nature of experiment [6]: qHTS profiling for inhibitors of Plasmodium falciparum proliferation (AID 504749).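 For activity, negative = inhibition: 0% = DMSO vehicle and full inhibition = artemisinin control.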 For all read-outs here: nearly all actives have a fitted effect of over 60% in size. Note: potency is the fitted concentration of half-maximal effect. Particulars: P. falciparum in erythrocytes, SYBR Green DNA, 72 h; for activity, negative = inhibition: at 28.7 µM (top of the series). Put shortly: (§1)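 Each compound contacts P. falciparum-infected red blood cells for 72 h at 37 C; lysis buffer (Tris, EDTA, saponin, Triton X, SYBR Green I) is added and fluorescence measured next morning; values normalized to controls.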

The next experiment relates to CP194. The experiment is described as above. The conditions noted are these: P. falciparum in erythrocytes, SYBR Green DNA, 72 h; series mostly up to 12.8 µM. Put shortly: as §1
Another experiment relates to CP201. The description is as above. The conditions noted are these: P. falciparum in erythrocytes, SYBR Green DNA, 72 h; series mostly up to 12.8 µM. The essentials:
as §1

In another experiment the test system is CP262. Described as above. The conditions noted are these: P. falciparum in erythrocytes, SYBR Green DNA, 72 h; series mostly up to 12.8 µM. The essentials:
as §1

Another experiment deals with CP268. The experiment is described as above. The conditions noted are these: P. falciparum in erythrocytes, SYBR Green DNA, 72 h; series mostly up to 12.8 µM. The essentials: as §1
The subject of the next experiment is CP269. The experiment is described as above. Particulars: P. falciparum in erythrocytes, SYBR Green DNA, 72 h; series mostly up to 12.8 µM. The essentials: as §1
For the next experiment, the system named is CP286. The experiment is described as above. The conditions noted are these: P. falciparum in erythrocytes, SYBR Green DNA, 72 h; series mostly up to 12.8 µM. Put shortly:
as §1

A further experiment has as its system CP305. The experiment is described as above. Particulars: P. falciparum in erythrocytes, SYBR Green DNA, 72 h; series mostly up to 12.8 µM. Put shortly:
as §1

In another experiment the test system is DIV30. Described as above. Particulars: P. falciparum in erythrocytes, SYBR Green DNA, 72 h; series mostly up to 12.8 µM. The essentials:
as §1

For a further experiment, the system named is FAB9. Described as above. The conditions noted are these: P. falciparum in erythrocytes, SYBR Green DNA, 72 h; series mostly up to 12.8 µM. Put shortly:
as §1

Another experiment has as its system JCK. The description is as above. Particulars: P. falciparum in erythrocytes, SYBR Green DNA, 72 h; series mostly up to 12.8 µM. The essentials:
as §1

The subject of another experiment is PC49. Described as above. Particulars: P. falciparum in erythrocytes, SYBR Green DNA, 72 h; series mostly up to 12.8 µM. Put shortly:
as §1

The target of experiment [7] is Cytochrome P450 3A4 (Homo sapiens) (UniProt P08684). Briefly: qHTS Assay for Inhibitors and Substrates of Cytochrome P450 3A4 (AID 884). For activity change, negative = inhibition: % is set by controls: 0 for no effect and ±100 for the full control effect. Note: nearly all actives have a fitted effect of over 50% in size. Note: potency is the fitted concentration of half-maximal effect. Particulars: recombinant CYP3A4, Luciferin-PPXE luminescence; series mostly up to 57.1 µM. Put shortly: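 Luminescent readout of luciferin produced by CYP3A4 (20 nM) dealkylation of Luciferin-PPXE, 25 uM (its KM). NADPH-driven reaction ran 60 min at RT after 10 min compound preincubation; data scaled to 57 uM ketoconazole as 100% inhibition.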
Cytochrome P450 3A4 (Homo sapiens), sequence (P08684 whole entry, looked up): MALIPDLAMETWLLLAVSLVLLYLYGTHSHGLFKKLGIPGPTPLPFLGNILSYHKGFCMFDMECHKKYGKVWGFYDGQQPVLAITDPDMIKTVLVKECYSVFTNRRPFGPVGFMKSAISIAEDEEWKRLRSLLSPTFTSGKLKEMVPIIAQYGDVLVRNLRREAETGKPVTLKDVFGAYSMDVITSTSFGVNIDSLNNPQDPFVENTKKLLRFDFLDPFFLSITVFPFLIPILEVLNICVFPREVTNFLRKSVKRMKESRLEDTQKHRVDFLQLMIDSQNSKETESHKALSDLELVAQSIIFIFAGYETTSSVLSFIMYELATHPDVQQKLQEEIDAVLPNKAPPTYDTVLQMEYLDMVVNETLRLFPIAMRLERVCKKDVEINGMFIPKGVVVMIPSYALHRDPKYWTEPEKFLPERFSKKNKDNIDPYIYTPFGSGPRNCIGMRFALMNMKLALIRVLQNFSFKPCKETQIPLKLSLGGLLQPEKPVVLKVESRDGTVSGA

Experiment [8] concerns the target Ubiquitin carboxyl-terminal hydrolase 1 (Homo sapiens) (UniProt O94782). Briefly: Inhibitors of USP1/UAF1: Pilot qHTS (AID 504865).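 Note: rhodamine fluorescence freed from ubiquitin-rhodamine substrate followed over time; top concentration of the series differs between compounds; % is set by controls: 0 for no effect and ±100 for the full control effect; nearly all actives have a fitted effect of over 35% in size.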 The conditions noted are these: purified USP1/UAF1, Ub-rhodamine cleavage fluorescence; series mostly up to 114 µM. The essentials: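 Enzyme-free wells gave the negative control, while test wells held 1nM USP1/UAF1 preincubated with compound for 15 min at room temperature. Ub-Rho at 150nM final started the reaction, and fluorescence at 480/540 nm was recorded kinetically.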

For experiment [9], the target named is DNA dC->dU-editing enzyme APOBEC-3G (Homo sapiens) (UniProt Q9HC16). As to the kind of experiment: qHTS for inhibitors of Vif-A3G interactions: Validation (AID 588379). Note: 0% is about no effect. The conditions noted are these: Vif-A3G protein interaction assay; series mostly up to 46.1 µM. The essentials:
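Yellow fluorescence (Ex 488, Em 500-530) of Vif-coexpressing HeLa A3G-eYFP cells, scanned by Acumen cytometer, reports blocked A3G degradation. Cells plated at 700/well overnight at 37 deg C before compound addition, then a further overnight compound incubation at 37 deg C.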

Where [10] appears, read: measured here: cell count channel max response.
Where [11] appears, read: measured here: lipid channel max response.

SMILES strings stand for the structures. Inconclusive results are not listed. Active and inactive are the calls of the source. Unless noted, calls come from the whole dose curve; as a rule, active = well fitted curve in the direction sought with a large enough effect; inconclusive = small, poorly fitted or top-dose-only effect, or another doubt; inactive = no such curve, though single readings can be large; an effect the other way counts as inactive or inconclusive.

Ubiquitin carboxyl-terminal hydrolase 1 (Homo sapiens), sequence (O94782 whole entry, looked up): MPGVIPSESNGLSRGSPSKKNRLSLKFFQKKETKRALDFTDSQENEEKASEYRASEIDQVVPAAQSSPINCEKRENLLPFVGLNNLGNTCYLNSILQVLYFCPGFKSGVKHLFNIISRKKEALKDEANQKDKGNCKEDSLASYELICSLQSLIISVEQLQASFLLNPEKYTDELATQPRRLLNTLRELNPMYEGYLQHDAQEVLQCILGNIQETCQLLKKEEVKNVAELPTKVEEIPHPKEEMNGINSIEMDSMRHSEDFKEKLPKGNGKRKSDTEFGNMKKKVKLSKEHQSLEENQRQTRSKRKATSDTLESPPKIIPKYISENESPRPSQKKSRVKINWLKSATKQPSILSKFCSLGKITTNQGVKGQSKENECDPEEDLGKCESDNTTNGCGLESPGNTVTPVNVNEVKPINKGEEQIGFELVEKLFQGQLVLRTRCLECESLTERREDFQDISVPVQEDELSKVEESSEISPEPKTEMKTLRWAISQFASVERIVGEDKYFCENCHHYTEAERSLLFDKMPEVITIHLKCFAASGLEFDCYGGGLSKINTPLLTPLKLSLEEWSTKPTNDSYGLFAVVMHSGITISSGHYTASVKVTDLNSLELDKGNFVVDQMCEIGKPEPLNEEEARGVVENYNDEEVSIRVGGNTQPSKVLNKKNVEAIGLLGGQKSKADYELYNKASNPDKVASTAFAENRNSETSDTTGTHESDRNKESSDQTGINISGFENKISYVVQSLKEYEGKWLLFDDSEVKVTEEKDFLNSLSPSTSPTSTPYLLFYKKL
DNA dC->dU-editing enzyme APOBEC-3G (Homo sapiens), sequence (Q9HC16 whole entry, looked up): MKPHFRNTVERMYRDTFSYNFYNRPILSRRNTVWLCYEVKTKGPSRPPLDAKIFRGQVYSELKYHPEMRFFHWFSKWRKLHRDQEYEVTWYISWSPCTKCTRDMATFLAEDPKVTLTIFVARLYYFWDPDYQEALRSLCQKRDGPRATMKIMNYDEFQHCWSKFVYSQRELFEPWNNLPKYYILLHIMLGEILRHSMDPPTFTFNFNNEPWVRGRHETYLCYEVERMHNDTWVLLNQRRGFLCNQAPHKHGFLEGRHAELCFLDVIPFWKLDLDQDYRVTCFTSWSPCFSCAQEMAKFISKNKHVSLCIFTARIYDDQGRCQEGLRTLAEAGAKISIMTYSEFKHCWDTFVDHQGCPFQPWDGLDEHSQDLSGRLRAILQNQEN
Luciferin 4-monooxygenase (Photinus pyralis), sequence (P08659 whole entry, looked up): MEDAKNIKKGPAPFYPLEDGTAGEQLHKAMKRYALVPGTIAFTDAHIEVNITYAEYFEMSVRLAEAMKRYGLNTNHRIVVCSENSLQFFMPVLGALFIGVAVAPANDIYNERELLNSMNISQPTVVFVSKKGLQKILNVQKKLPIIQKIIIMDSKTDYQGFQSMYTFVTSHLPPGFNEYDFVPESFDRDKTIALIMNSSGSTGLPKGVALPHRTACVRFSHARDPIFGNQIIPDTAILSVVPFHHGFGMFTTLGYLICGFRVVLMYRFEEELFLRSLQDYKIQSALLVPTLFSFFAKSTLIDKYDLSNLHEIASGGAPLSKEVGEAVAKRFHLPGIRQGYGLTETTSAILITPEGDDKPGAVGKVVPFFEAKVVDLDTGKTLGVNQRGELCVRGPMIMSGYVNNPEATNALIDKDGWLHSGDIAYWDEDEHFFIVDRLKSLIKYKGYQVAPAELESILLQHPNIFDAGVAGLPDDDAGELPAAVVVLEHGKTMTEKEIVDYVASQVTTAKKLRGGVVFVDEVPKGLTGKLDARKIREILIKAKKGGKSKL

For `CC(=O)O[C@@]1(C(C)=O)CCC2C3CC(C)C4=CC(=O)CC[C@@]4(C)C3CC[C@]21C` (some centres undefined), the Potency result (in experiment [1]; in experiment [2]; in [3]; in experiment [5]; in the experiment with CP194; in the experiment on CP201) was “inactive” in each case. The Potency entry in the experiment on CP262, in the experiment on CP268, in the experiment on CP269, in the experiment with CP286, in the experiment with CP305 and with DIV30 was “inactive” in each case. Also, the Potency result in the experiment with FAB9, with JCK and with PC49 was “inactive” each time. Further, the activity change, negative = inhibition in [4] was -11.6% (inactive). Moreover, the max response was 4.77% in experiment [4] (setting [10]) and -5.62% in experiment [4] (setting [11]). The Potency in experiment [6] (parasite line B) is 12.6 µM (active).
In the case of `CCC(C)C(=O)OC1CC(O)C=C2C=CC(C)C(CCC(O)CC(O)CC(=O)O)C21` (centres undefined), the Potency result (in experiment [7]; in experiment [2]; in experiment [3]; in [8]; in [5]; with CP194) was “inactive” throughout. Besides, the Potency entry in the experiment on CP201, in the experiment with CP262, with CP268, in the experiment on CP269, in the experiment with CP286 and in the experiment on CP305 was “inactive” throughout. In addition, the Potency result in the experiment with DIV30, with FAB9, in the experiment on JCK and in the experiment with PC49 was “inactive” in each case. For the same compound, the activity change, negative = inhibition in experiment [4] was 5.21% (inactive). Also, the figures for the max response in experiment [4] (setting [10]) and in [4] (setting [11]) were 11.3% and 17.6%, respectively. The values for the activity, negative = inhibition in experiment [6] (parasite line A) and in [6] (parasite line B) were -1.64% (inactive) and -21.8% (inactive), respectively.
Turning to `N[C@H](CO)Cc1cnc[nH]1`, the Potency result in experiment [7] and in [8] was “inactive” throughout. For the same compound, the activity change, negative = inhibition in experiment [4] was 3.9% (inactive). Besides, the max response in experiment [4] (setting [10]) came to 11.7%; in experiment [4] (setting [11]), 15.8%. In addition, the outcome in experiment [9] was inactive.
Take `CNC1C(OC2C(O[C@@H]3C(O)C(O)[C@@H](N=C(N)N)C(O)C3N=C(N)N)OC(C)[C@@]2(O)CO)OC(CO)C(O)C1O` (some centres undefined): the Potency entry (in [7]; in experiment [2]; in experiment [3]; in experiment [8]; in experiment [5]; in the experiment with CP194) was “inactive” in each case. Also, the Potency result with CP201, in the experiment with CP262, in the experiment on CP268, in the experiment on CP269, with CP286 and in the experiment on CP305 was “inactive” throughout. The Potency entry in the experiment on DIV30, with FAB9, in the experiment with JCK and in the experiment with PC49 was “inactive” each time. For the same compound, in experiment [4], the activity change, negative = inhibition was 8.79% (inactive). For the same compound, the max response in [4] (setting [10]) was 13.3%; in [4] (setting [11]), 25.4%. For the same compound, the activity, negative = inhibition is 9.26% (inactive) in [6] (parasite line A) and 13.4% (inactive) in [6] (parasite line B).
For `O=c1[nH]c(=O)n([C@@H]2O[C@H](CO)[C@@H](O)[C@H]2O)cc1Br`, in experiment [4], the activity change, negative = inhibition was -8.5% (inactive). Besides, the max response in [4] (setting [10]) was -11.6%; in experiment [4] (setting [11]) it was -16.6%. The Potency result in experiment [8] was “inactive”. In [9], the compound was classed as inactive.
With `C=C1CC/C=C(\C)CC[C@@H]2[C@@H]1CC2(C)C`, the Potency result in [7] and in [8] was “inactive” each time. The activity change, negative = inhibition in experiment [4] was -10.6% (inactive). The max response in experiment [4] (setting [10]) is -19.4%; in [4] (setting [11]) it was -26.5%. The compound was called inactive in experiment [9].
On to `COC1(C)CCC2OC2(C)CCC2C1CC2(C)C` (centres undefined), for which the Potency in [7] is 10 µM (active). The Potency entry in experiment [1], in [2], in experiment [3] and in experiment [8] was “inactive” throughout. Also, the activity change, negative = inhibition in [4] was 4.15% (inactive). Also, the max response in experiment [4] (setting [10]) is 6.3%; in [4] (setting [11]), 11.9%.
Consider `CC1(C)C(=O)CC[C@@]2(C)C1CC(O)[C@@]1(C)C3=CC(=O)OC(c4ccoc4)[C@]3(C)CCC21` (some centres undefined), for which the Potency in [7] was 15.8 µM (active). For the same compound, the Potency result in [1], in [2], in [3] and in experiment [8] was “inactive” throughout. Also, the activity change, negative = inhibition in experiment [4] is 11% (inactive). In addition, the values for the max response in [4] (setting [10]) and in [4] (setting [11]) were 13.9% and 28.4%, respectively.

The values are drawn from PubChem BioAssay (NCATS).
